“And” between values parts separate entries of the source, which are not always exact repeats. Identical values can stand only once. Results filed as inconclusive are left out. The source made the active and inactive calls. Calls follow the shape of the dose curve; as a rule, active = well fitted curve in the direction sought with a large enough effect; inconclusive = small, poorly fitted or top-dose-only effect, or another doubt; inactive = no such curve, though single readings can be large; an effect the other way counts as inactive or inconclusive.
The molecules below were run against N-terminal Xaa-Pro-Lys N-methyltransferase 1 (Homo sapiens) (UniProt Q9BV86) (assay: qHTS Assay for Inhibitors of N-terminal methyltransferase 1 (NTMT1): LOPAC validation of the NTMT1 SAHH-coupled ThioGlo3 Assay (AID 1347143;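 also: SAH from peptide methylation measured as thiol fluorescence via SAHH coupling and ThioGlo3; nearly all actives have a fitted effect of over 70% in size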; as to activity change, negative = inhibition: % is scaled to controls: 0 for no effect and ±100 for the full control effect)). Conditions: recombinant NTMT1, SAHH-coupled ThioGlo3 fluorescence; series mostly up to 114 µM; activity change, negative = inhibition: at the top concentration.
Procedure, shortened: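 Inhibition of NTMT1 methylation of peptide SPKRIA is followed by converting SAH with SAHH and labelling the released thiol with ThioGlo3. Plates are read at 340/450nm before and 30 min after reagent addition, both at room temperature.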
Potency is read from the fitted curve at half-maximal effect.

N-terminal Xaa-Pro-Lys N-methyltransferase 1 (Homo sapiens), sequence (Q9BV86 whole entry, looked up): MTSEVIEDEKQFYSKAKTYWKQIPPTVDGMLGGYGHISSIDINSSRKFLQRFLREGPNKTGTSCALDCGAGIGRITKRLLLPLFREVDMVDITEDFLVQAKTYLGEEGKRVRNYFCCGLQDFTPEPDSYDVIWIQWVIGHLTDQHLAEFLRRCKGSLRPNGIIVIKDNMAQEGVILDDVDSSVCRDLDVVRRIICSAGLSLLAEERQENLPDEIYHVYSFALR

Row | SMILES | activity change, negative = inhibition | Potency
1 | NS(=O)(=O)c1cc2c(cc1Cl)NCNS2(=O)=O | -10.1% (inactive) | 
2 | O=C(CCCN1CCC(O)(c2ccc(Cl)cc2)CC1)c1ccc(F)cc1 | -20.4% (inactive) | 
3 | Fc1ccc([C@@H]2CCNC[C@H]2COc2ccc3c(c2)OCO3)cc1 | -25.8% (inactive) | 
4 | Cn1cnc2c1c(=O)[nH]c(=O)n2C | -10.3% (inactive) | 
5 | OCCN1CCN(CCCN2c3ccccc3Sc3ccc(C(F)(F)F)cc32)CC1 |  | 44.7 µM (active)
6 | CN(CCOc1ccc(NS(C)(=O)=O)cc1)CCc1ccc(NS(C)(=O)=O)cc1 | -15.1% (inactive) | 
7 | CC(C)NCC(O)COc1ccc(CCOCC2CC2)cc1 (stereo not given) | -17.2% (inactive) | 
8 | Cn1c(=O)c2c(ncn2C)n(C)c1=O | -13.7% (inactive) | 
9 | CCOC(=O)c1ncn2c1CN(C)C(=O)c1cc(F)ccc1-2 | -5% (inactive) | 
10 | COc1ccc(C2CNC(=O)C2)cc1OC1CCCC1 (stereo not given) | -9.83% (inactive) | 
11 | Cc1cc(C(C)(C)C)cc(C)c1CC1=NCCN1 | -18.5% (inactive) | 
12 | CCOC(=O)C(C)(C)Oc1ccc(Cl)cc1 | -19.3% (inactive) | 

These molecules were tested on Zika virus NS2B-NS3 protease (unlinked) (assay: Optimization of GU AMC qHTS for Zika virus inhibitors: Unlinked NS2B-NS3 protease assay (AID 1347151; also: nearly all actives have a fitted effect of over 80% in size;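 as to activity change, negative = inhibition: 0% = no-inhibitor control and -100% = no-enzyme control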)). Conditions: recombinant ZIKV NS2B-NS3 protease, fluorogenic AMC substrate; series mostly up to 52.5 µM; activity change, negative = inhibition: at the top concentration.
Procedure, shortened: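 Noncovalent complex of NS2B hydrophilic domain and NS3 protease domain, 25 nM final, in 10 mM Tris-HCl pH 8.0, 0.01% Tween 20. AMC fluorescence change over 15 min at room temperature was fitted to a 4-parameter Hill equation.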

Row | SMILES | activity change, negative = inhibition | Potency
13 | NC(CO)C(=O)NNCc1ccc(O)c(O)c1O (stereo not given) | 1.23% (inactive) | 
14 | CN(C)CCOC(c1ccccc1)c1ccccc1 | 7.08% (inactive) | 
15 | NCCS(=O)(=O)O | 6.35% (inactive) | 
16 | CCN1CCCC1CNC(=O)c1cc(S(=O)(=O)CC)c(N)cc1OC (stereo not given) | -6.79% (inactive) | 
17 | CC(C)(Oc1ccc(C2CC2(Cl)Cl)cc1)C(=O)O (stereo not given) | -0.588% (inactive) | 
18 | CC12CC3CC(C)(C1)CC(N)(C3)C2 | 1.68% (inactive) | 
19 | COc1ccc(CCN(C)CCCC(C#N)(c2ccc(OC)c(OC)c2)C(C)C)cc1OC (stereo not given) | 12.2% (inactive) | 
20 | Nc1nnc(-c2cccc(Cl)c2Cl)c(N)n1 | -1.3% (inactive) | 
21 | Nc1nc2c(ncn2COC(CO)CO)c(=O)[nH]1 | 7.44% (inactive) | 
22 | COc1nc(C)nc(Cl)c1NC1=NCCN1 | -1.92% (inactive) | 
23 | CN(C)c1nc(N(C)C)nc(N(C)C)n1 | 0.48% (inactive) | 
24 | CN(C)C(=O)C(CCN1CCC(O)(c2ccc(Cl)cc2)CC1)(c1ccccc1)c1ccccc1 | 15.1% (inactive) | 
25 | O=c1[nH]cc(F)c(=O)[nH]1 | 6.73% (inactive) | 
26 | COc1ccc2c(c1)c(CC(=O)O)c(C)n2C(=O)c1ccc(Cl)cc1 | 3.09% (inactive) | 
27 | NCCc1cnc[nH]1 | -2.93% (inactive) | 
28 | COc1cc2nc(N(C)CCCNC(=O)C3CCCO3)nc(N)c2cc1OC (stereo not given) |  | 26.7 µM (active)
29 | CN1C2CCC1CC(OC(=O)C(CO)c1ccccc1)C2 (stereo not given) |  | inactive

Row | SMILES | activity change, negative = inhibition | Potency
30 | CC(C(=O)O)c1cccc(C(=O)c2ccccc2)c1 (stereo not given) | -2.64% (inactive) | 
31 | O=C1N(c2ccccc2)c2ccccc2C1(Cc1ccncc1)Cc1ccncc1 | 3.89% (inactive) | 
32 | O=C(C1CCCCC1)N1CC(=O)N2CCc3ccccc3C2C1 (stereo not given) | -1.13% (inactive) | 
33 | NCCCCCC(=O)O | 5.59% (inactive) | 
34 | NC(=O)OCC(COC(N)=O)c1ccccc1 | -0.892% (inactive) | 
35 | NS(=O)(=O)c1cc2c(cc1Cl)NCNS2(=O)=O | 0.181% (inactive) | 
36 | O=C(CCCN1CCC(O)(c2ccc(Cl)cc2)CC1)c1ccc(F)cc1 | 6.99% (inactive) | 
37 | Fc1ccc([C@@H]2CCNC[C@H]2COc2ccc3c(c2)OCO3)cc1 | 24.3% (inactive) | 
38 | Cn1cnc2c1c(=O)[nH]c(=O)n2C | -3% (inactive) | 
39 | OCCN1CCN(CCCN2c3ccccc3Sc3ccc(C(F)(F)F)cc32)CC1 | -4.13% (inactive) | 
40 | CN(CCOc1ccc(NS(C)(=O)=O)cc1)CCc1ccc(NS(C)(=O)=O)cc1 | -5.18% (inactive) | 
41 | CC(C)NCC(O)COc1ccc(CCOCC2CC2)cc1 (stereo not given) | 3.79% (inactive) | 
42 | Cn1c(=O)c2c(ncn2C)n(C)c1=O | 1.48% (inactive) | 
43 | CCOC(=O)c1ncn2c1CN(C)C(=O)c1cc(F)ccc1-2 | 5.21% (inactive) | 
44 | COc1ccc(C2CNC(=O)C2)cc1OC1CCCC1 (stereo not given) | 5.46% (inactive) | 
45 | Cc1cc(C(C)(C)C)cc(C)c1CC1=NCCN1 | 5.92% (inactive) | 
46 | CCOC(=O)C(C)(C)Oc1ccc(Cl)cc1 | 0.949% (inactive) | 

What follows are molecules tested on Zika virus NS2B-NS3 protease (assay: Primary screen GU AMC qHTS for Zika virus inhibitors (AID 1347154; also: nearly all actives have a fitted effect of over 70% in size;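 as to activity change, negative = inhibition: 0% = no-inhibitor control and -100% = no-enzyme control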)). Conditions: Zika NS2B-NS3 unlinked protease, AMC fluorogenic substrate; series mostly up to 54.1 µM; activity change, negative = inhibition: at the top concentration.
Procedure, shortened: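 Fluorogenic AMC-substrate cleavage by noncovalent NS2B-NS3 protease complex (25 nM, pH 8.0 Tris buffer with Tween 20) followed for 15 minutes at room temperature (~20% conversion). Percent inhibition from ex340/em450 signal change, fitted by 4-parameter Hill equation.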

Row | SMILES | Potency
47 | NC(CO)C(=O)NNCc1ccc(O)c(O)c1O (stereo not given) | inactive
48 | CN(C)CCOC(c1ccccc1)c1ccccc1 | inactive
49 | NCCS(=O)(=O)O | inactive
50 | CCN1CCCC1CNC(=O)c1cc(S(=O)(=O)CC)c(N)cc1OC (stereo not given) | inactive
51 | CC(C)(Oc1ccc(C2CC2(Cl)Cl)cc1)C(=O)O (stereo not given) | inactive
52 | CC12CC3CC(C)(C1)CC(N)(C3)C2 | inactive
53 | COc1ccc(CCN(C)CCCC(C#N)(c2ccc(OC)c(OC)c2)C(C)C)cc1OC (stereo not given) | inactive
54 | Nc1nnc(-c2cccc(Cl)c2Cl)c(N)n1 | inactive
55 | Nc1nc2c(ncn2COC(CO)CO)c(=O)[nH]1 | inactive
56 | COc1nc(C)nc(Cl)c1NC1=NCCN1 | inactive
57 | CN(C)c1nc(N(C)C)nc(N(C)C)n1 | inactive
58 | CN(C)C(=O)C(CCN1CCC(O)(c2ccc(Cl)cc2)CC1)(c1ccccc1)c1ccccc1 | inactive
59 | O=c1[nH]cc(F)c(=O)[nH]1 | inactive
60 | COc1ccc2c(c1)c(CC(=O)O)c(C)n2C(=O)c1ccc(Cl)cc1 | inactive
61 | NCCc1cnc[nH]1 | inactive
62 | COc1cc2nc(N(C)CCCNC(=O)C3CCCO3)nc(N)c2cc1OC (stereo not given) | 8.09 µM (active) and 21.5 µM (active)
63 | CN1C2CCC1CC(OC(=O)C(CO)c1ccccc1)C2 (stereo not given) | inactive

Row | SMILES | Potency
64 | CC(C(=O)O)c1cccc(C(=O)c2ccccc2)c1 (stereo not given) | inactive
65 | O=C1N(c2ccccc2)c2ccccc2C1(Cc1ccncc1)Cc1ccncc1 | inactive
66 | O=C(C1CCCCC1)N1CC(=O)N2CCc3ccccc3C2C1 (stereo not given) | inactive
67 | NCCCCCC(=O)O | inactive
68 | NC(=O)OCC(COC(N)=O)c1ccccc1 | inactive
69 | NS(=O)(=O)c1cc2c(cc1Cl)NCNS2(=O)=O | inactive
70 | O=C(CCCN1CCC(O)(c2ccc(Cl)cc2)CC1)c1ccc(F)cc1 | inactive
71 | Fc1ccc([C@@H]2CCNC[C@H]2COc2ccc3c(c2)OCO3)cc1 | inactive
72 | Cn1cnc2c1c(=O)[nH]c(=O)n2C | inactive
73 | OCCN1CCN(CCCN2c3ccccc3Sc3ccc(C(F)(F)F)cc32)CC1 | inactive
74 | CN(CCOc1ccc(NS(C)(=O)=O)cc1)CCc1ccc(NS(C)(=O)=O)cc1 | inactive
75 | CC(C)NCC(O)COc1ccc(CCOCC2CC2)cc1 (stereo not given) | inactive
76 | Cn1c(=O)c2c(ncn2C)n(C)c1=O | inactive
77 | CCOC(=O)c1ncn2c1CN(C)C(=O)c1cc(F)ccc1-2 | inactive
78 | COc1ccc(C2CNC(=O)C2)cc1OC1CCCC1 (stereo not given) | inactive
79 | Cc1cc(C(C)(C)C)cc(C)c1CC1=NCCN1 | inactive
80 | CCOC(=O)C(C)(C)Oc1ccc(Cl)cc1 | inactive

Source: PubChem BioAssay (NCATS)
